The nature of test [1]: qHTS assay to identify small molecule antagonists of the thyroid receptor (TR) signaling pathway - cell viability counter screen (AID 743064). Note: nearly all actives have a fitted effect of over 50% in size. In short, it runs like this: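 In rat pituitary GH3.TRE-Luc reporter cells co-exposed to compound and 1 nM T3 for 23.5 h, cytotoxicity was assessed with CellTiter-Fluor in the same wells, read by fluorescence.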
In general terms: In qHTS, concentration-response curves come from the screen itself.

A short description of test [2]: qHTS assay to identify small molecule antagonists of the thyroid receptor (TR) signaling pathway (AID 743065). Note: series mostly up to about 70 µM; nearly all actives have a fitted effect of over 55% in size. In short, it runs like this: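 Antagonism measured as loss of luciferase signal in GH3 cells stably carrying a TRE-luciferase reporter, co-treated with compound and T3 (1 nM final) for 23.5 h at 37 C. Viability was read in the same well by CellTiter-Fluor.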

Test [3] deals with thyroid hormone receptor (rat, GH3 cells). Description: qHTS assay to identify small molecule agonists of the thyroid receptor (TR) signaling pathway (AID 743066; calls by dose curve).
The target in test [4] is Estrogen receptor (Homo sapiens) (UniProt P03372). Description: qHTS assay to identify small molecule antagonists of the estrogen receptor alpha (ER-alpha) signaling pathway (AID 743069; active = well fitted curve in the direction sought with a large enough effect in the signal ratio in the repeat runs, not every such curve was filed as active; the % refers to the signal ratio). In short, it runs like this: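 Antagonist mode: compounds in DMSO were co-added with 17beta-estradiol to ER-alpha-bla HEK293 cells (2% charcoal-stripped serum) and left 18 h at 37C. Reporter inhibition was measured as FRET fluorescence after 2 h LiveBLAzer substrate at room temperature.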

Test [5] in a line: qHTS assay to identify small molecule antagonists of the estrogen receptor alpha (ER-alpha) signaling pathway - cell viability counter screen (AID 743074; calls by dose curve;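 note: HEK293 cells carrying ER-alpha-UAS-bla reporter stimulated with 17beta-estradiol; nearly all actives have a fitted effect of over 45% in size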).
In test [6] the target is Estrogen receptor (Homo sapiens) (UniProt P03372). Put plainly: qHTS assay to identify small molecule agonists of the estrogen receptor alpha (ER-alpha) signaling pathway (AID 743075; calls by dose curve;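 note: HEK293 GripTite cells with ER-alpha and UAS-driven beta-lactamase reporter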).
The target is the same in test [7]. Description: qHTS assay to identify small molecule agonists of the estrogen receptor alpha (ER-alpha) signaling pathway using the BG1 cell line (AID 743079). Note: nearly all actives have a fitted effect of over 20% in size. Note: potency is the fitted concentration of half-maximal effect.
Test [8] is described as follows: qHTS assay to identify small molecule antagonists of the estrogen receptor alpha (ER-alpha) signaling pathway using the BG1 cell line (AID 743080; calls by dose curve;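 note: BG1 cells stimulated with 17beta-estradiol alongside compound; series mostly up to about 70 µM; nearly all actives have a fitted effect of over 25% in size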). In short, it runs like this:
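BG1Luc4E2, endogenous ER-alpha, 4xERE-luc; 5 d charcoal-stripped FBS, phenol red free; 24 h plating; cpd + 17beta-estradiol 21.5 h, 37 C/5% CO2; CellTiter-Fluor viability 30 min, then ONE-Glo luciferase 30 min RT.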

The nature of test [9]: qHTS assay to identify small molecule antagonists of the estrogen receptor alpha (ER-alpha) signaling pathway using the BG1 cell line - cell viability counter screen (AID 743081).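 Note: compound given together with 17beta-estradiol as the ER stimulus; series mostly up to about 70 µM; nearly all actives have a fitted effect of over 45% in size.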
For a further test, the target named is Aromatase (Homo sapiens) (UniProt P11511). Description: qHTS assay to identify aromatase inhibitors (AID 743083). Note: series mostly up to about 70 µM; nearly all actives have a fitted effect of over 55% in size.
Test [10] is described as follows: qHTS assay to identify aromatase inhibitors - cell viability counter screen (AID 743084).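 Note: cells stimulated with testosterone during compound exposure; nearly all actives have a fitted effect of over 55% in size.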
For test [11], the target named is Aryl hydrocarbon receptor (Homo sapiens) (UniProt P35869). Put plainly: qHTS assay to identify small molecule that activate the aryl hydrocarbon receptor (AhR) signaling pathway (AID 743085).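 Note: HG2L7.5c1 human HepG2 liver cells with stably integrated DRE-driven firefly reporter; series mostly up to about 70 µM; nearly all actives have a fitted effect of over 15% in size.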 In short, it runs like this: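 AhR agonist activity is inferred from enhanced light output of a DRE-controlled firefly luciferase reporter in HepG2 cells, measured with ONE-Glo following 24 h treatment at 37C.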

The nature of test [12]: qHTS assay to identify small molecule that activate the aryl hydrocarbon receptor (AhR) signaling pathway - cell viability counter screen (AID 743086). Note: series mostly up to about 70 µM; nearly all actives have a fitted effect of over 45% in size. In short, it runs like this: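 Cytotoxicity counter screen: CellTiter-Fluor signal (30 min, 37 C) in 4000 HepG2 cells/well carrying the DRE-luciferase reporter, following 24 h compound exposure at 37 C.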
The target in test [13] is Peroxisome proliferator-activated receptor gamma (Homo sapiens) (UniProt P37231). Put plainly: qHTS assay to identify small molecule agonists of the peroxisome proliferator-activated receptor gamma (PPARg) signaling pathway (AID 743094; active = well fitted activation curve with a large enough effect in the signal ratio in the repeat runs, not every such curve was filed as active; the % refers to the signal ratio). In short, it runs like this: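 Cell-based bla reporter, HEK293H background, PPARg-driven UAS. Pre-incubation 5 h, 37C, 5% CO2. Compound 17 h, 37C. Substrate 1 h RT; fluorescence.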

Test [14] shares this target. Description: qHTS assay to identify small molecule antagonists of the peroxisome proliferator-activated receptor gamma (PPARg) signaling pathway (AID 743191; calls by dose curve; note: series mostly up to about 63 µM; nearly all actives have a fitted effect of over 30% in size). In short, it runs like this: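 Beta-lactamase reporter under UAS control in HEK293H PPARg-bla cells; compound treatment 17 h at 37C. Read-out: fluorescence intensity after 1 h room-temperature incubation with LiveBLAzer B/G FRET substrate.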

Test [15] in a line: qHTS assay for small molecule agonists of the antioxidant response element (ARE) signaling pathway (AID 743202; active = well fitted activation curve with a large enough effect in the signal ratio in the repeat runs, not every such curve was filed as active; the % refers to the signal ratio). In short, it runs like this: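 After 16 hours of compound treatment at 37 C, HepG2 cells with a stably integrated ARE-driven beta-lactamase reporter were loaded 2 hours at room temperature with LiveBLAzer B/G FRET substrate and fluorescence intensity measured.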
Test [16] is described as follows: qHTS assay for small molecule agonists of the antioxidant response element (ARE) signaling pathway - cell viability counter screen (AID 743203; calls by dose curve; note: nearly all actives have a fitted effect of over 55% in size). In short, it runs like this:
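Measured in the same wells as the beta-lactamase ARE reporter, this read-out is CellTiter-Glo luminescence from HepG2 ARE-bla cells given compounds for 16 hrs.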

Test [17] in a line: qHTS assay for small molecule activators of the heat shock response signaling pathway - cell viability counter screen (AID 743209). Note: nearly all actives have a fitted effect of over 50% in size. In short, it runs like this: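 Same-well multiplex: after 2.5 h room-temperature incubation with LiveBLAzer B/G substrate and fluorescence reading, CellTiter-Glo reagent was added to HSE-bla HeLa cells that had received compound for 5 h at 37 C; luminescence read after 30 min.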

A short description of test [18]: qHTS assay for small molecule activators of the heat shock response signaling pathway (AID 743210; active = well fitted activation curve with a large enough effect in the signal ratio in the repeat runs, with a control signal flat, not every such curve was filed as active; the % refers to the signal ratio; note: series mostly up to about 63 µM). In short, it runs like this:
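Compound exposure lasted 5 h at 37 C in HeLa cells carrying a heat-shock-element-driven beta-lactamase reporter. Read-out: fluorescence intensity after 2.5 h room-temperature loading with LiveBLAzer B/G FRET substrate.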

The nature of test [19]: qHTS assay to identify small molecule antagonists of the peroxisome proliferator-activated receptor gamma (PPARg) signaling pathway - cell viability counter screen (AID 743194). Note: nearly all actives have a fitted effect of over 55% in size. In short, it runs like this: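 Viability was measured as CellTiter-Glo luminescence in GeneBLAzer PPARg UAS-bla HEK293H cells. These cells had been exposed 17 h at 37 C to compounds together with rosiglitazone at 50 nM final, with the beta-lactamase readout taken in the same wells.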

Each structure is given as a SMILES string. Values joined by “and” are separate entries in the source; they are usually repeats but may differ in a detail not shown here. Equal entries are not always repeated. Results filed as inconclusive are left out. Active and inactive are the calls of the source. Unless noted, calls come from the whole dose curve; as a rule, active = well fitted curve in the direction sought with a large enough effect in the repeat runs; inconclusive = weak or mixed curves; inactive = no such curve, though single readings can be large; an effect the other way counts as inactive or inconclusive.

The values that follow come from PubChem BioAssay (Tox21).

Chain of Estrogen receptor (Homo sapiens) (P03372 whole entry, looked up): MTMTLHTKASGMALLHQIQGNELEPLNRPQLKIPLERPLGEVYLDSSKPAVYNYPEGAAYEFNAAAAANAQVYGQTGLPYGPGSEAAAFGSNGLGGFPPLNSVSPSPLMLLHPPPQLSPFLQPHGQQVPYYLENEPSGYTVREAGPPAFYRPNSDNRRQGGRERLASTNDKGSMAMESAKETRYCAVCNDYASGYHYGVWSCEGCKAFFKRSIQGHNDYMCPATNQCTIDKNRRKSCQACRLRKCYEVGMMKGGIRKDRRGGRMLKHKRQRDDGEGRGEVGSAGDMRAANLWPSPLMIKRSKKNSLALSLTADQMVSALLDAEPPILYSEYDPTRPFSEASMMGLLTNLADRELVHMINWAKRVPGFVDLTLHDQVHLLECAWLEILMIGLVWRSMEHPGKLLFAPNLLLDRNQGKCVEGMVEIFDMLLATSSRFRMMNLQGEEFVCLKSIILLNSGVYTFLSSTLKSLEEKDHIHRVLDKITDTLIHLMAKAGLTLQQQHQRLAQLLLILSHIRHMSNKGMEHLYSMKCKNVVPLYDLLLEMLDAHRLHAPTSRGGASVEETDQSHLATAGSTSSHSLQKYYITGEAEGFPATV
Chain of Peroxisome proliferator-activated receptor gamma (Homo sapiens) (P37231 whole entry, looked up): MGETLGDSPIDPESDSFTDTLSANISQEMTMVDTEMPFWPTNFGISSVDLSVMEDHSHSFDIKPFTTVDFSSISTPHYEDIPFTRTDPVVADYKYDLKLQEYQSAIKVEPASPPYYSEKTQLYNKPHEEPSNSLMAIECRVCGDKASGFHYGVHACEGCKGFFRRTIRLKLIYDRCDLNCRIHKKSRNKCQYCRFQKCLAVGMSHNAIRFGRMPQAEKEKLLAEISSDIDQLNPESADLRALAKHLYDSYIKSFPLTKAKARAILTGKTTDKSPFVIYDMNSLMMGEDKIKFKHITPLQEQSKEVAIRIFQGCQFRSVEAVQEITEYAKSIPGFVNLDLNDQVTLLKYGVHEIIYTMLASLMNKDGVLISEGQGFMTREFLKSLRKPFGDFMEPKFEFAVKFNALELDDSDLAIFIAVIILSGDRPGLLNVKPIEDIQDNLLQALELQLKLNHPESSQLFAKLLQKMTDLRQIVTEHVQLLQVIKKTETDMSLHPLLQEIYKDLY
Chain of Aromatase (Homo sapiens) (P11511 whole entry, looked up): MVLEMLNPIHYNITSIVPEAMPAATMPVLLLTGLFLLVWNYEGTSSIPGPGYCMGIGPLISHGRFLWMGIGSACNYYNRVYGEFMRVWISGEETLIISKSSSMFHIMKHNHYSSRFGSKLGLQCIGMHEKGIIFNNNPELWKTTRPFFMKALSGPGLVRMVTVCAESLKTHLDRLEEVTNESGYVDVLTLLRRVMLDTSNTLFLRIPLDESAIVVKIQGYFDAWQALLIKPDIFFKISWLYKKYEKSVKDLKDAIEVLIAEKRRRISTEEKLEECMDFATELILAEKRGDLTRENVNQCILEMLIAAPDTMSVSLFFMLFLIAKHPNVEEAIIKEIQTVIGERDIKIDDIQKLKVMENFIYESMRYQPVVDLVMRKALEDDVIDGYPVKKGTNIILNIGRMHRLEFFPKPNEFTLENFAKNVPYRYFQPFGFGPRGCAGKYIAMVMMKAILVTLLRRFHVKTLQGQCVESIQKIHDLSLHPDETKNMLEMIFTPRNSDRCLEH
Chain of Aryl hydrocarbon receptor (Homo sapiens) (P35869 whole entry, looked up): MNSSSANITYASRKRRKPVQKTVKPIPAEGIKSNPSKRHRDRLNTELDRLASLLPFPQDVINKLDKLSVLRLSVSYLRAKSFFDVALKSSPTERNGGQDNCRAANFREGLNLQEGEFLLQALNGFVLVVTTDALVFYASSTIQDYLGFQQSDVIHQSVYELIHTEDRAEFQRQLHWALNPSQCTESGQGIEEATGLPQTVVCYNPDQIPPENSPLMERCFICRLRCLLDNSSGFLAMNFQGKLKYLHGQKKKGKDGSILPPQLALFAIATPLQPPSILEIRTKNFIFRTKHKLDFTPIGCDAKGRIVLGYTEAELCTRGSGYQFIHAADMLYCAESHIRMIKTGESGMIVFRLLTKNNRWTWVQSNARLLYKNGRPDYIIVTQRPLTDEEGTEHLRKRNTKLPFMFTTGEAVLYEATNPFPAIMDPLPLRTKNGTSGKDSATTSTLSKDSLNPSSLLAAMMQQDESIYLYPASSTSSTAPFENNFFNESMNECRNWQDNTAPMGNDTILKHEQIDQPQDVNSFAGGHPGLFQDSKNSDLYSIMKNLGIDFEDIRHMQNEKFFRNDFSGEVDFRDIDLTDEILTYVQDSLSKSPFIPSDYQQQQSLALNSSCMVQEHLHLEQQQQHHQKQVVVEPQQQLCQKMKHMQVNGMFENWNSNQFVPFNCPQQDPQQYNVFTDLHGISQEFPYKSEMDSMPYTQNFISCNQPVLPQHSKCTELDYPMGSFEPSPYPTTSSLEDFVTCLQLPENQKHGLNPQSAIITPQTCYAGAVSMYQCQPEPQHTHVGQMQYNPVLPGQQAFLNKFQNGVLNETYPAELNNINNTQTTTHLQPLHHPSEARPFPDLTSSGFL

`O=C(OCCOCCOC(=O)c1ccccc1)c1ccccc1`: the Potency result in [1], in [2], in test [3], in [4], in test [6] and in test [7] was “inactive” throughout. Also, the Potency entry (in test [8]; in test [9]; in the test with Aromatase (Homo sapiens); in [10]; in test [11]; in test [15]) was “inactive” each time. In addition, the Potency result in test [18] is “inactive”. The call in test [5], in test [12], in [13], in test [14], in test [16] and in [17] was inactive.
Consider `CCN(CC)c1ccc(C(=O)c2ccccc2C(=O)O)c(O)c1`, for which the Potency entry in test [1], in test [2], in test [3], in [4], in test [6] and in [9] was “inactive” throughout. Further, the Potency entry (with Aromatase (Homo sapiens); in test [10]; in [11]; in test [15]; in test [18]) was “inactive” throughout. In addition, the outcome in [5], in test [12], in [16] and in test [17] was inactive. In addition, the Potency in test [7] was 17.3 µM (active) and 43.3 µM (active).
`O=C(O)c1cc(C(=O)O)cc(S(=O)(=O)O)c1`: the Potency result (in test [1]; in test [2]; in test [3]; in test [9]; with Aromatase (Homo sapiens); in test [10]) was “inactive” each time. Further, the Potency entry in test [11], in [15] and in test [18] was “inactive” each time. The compound was classed as inactive in test [5], in test [12], in [13], in test [19], in [16] and in test [17].
In the case of `Cc1ccc(S(N)(=O)=O)cc1`, the Potency entry (in test [1]; in test [2]; in [3]; in test [9]; with Aromatase (Homo sapiens); in test [10]) was “inactive” throughout. The Potency result in [11], in test [15] and in [18] was “inactive” each time. For the same compound, the compound was classed as inactive in test [5], in [12], in [13], in [14], in test [19] and in test [16]. In addition, in test [17], the compound was called inactive.
As to `O=C(O)[C@H](O)[C@@H](O)[C@H](O)[C@H](O)CO`, the Potency entry (in [1]; in test [2]; in test [3]; in [9]; with Aromatase (Homo sapiens); in [10]) was “inactive” each time. In addition, the Potency result in test [11], in test [15] and in test [18] was “inactive” in each case. In addition, the call in [5], in test [12], in [13], in [19], in [16] and in test [17] was inactive.
For `C[C@H]1C[C@@H]2[C@H]([C@@H](O)C[C@@]3(C)[C@H]2CC[C@]3(O)C(=O)CO)[C@@]2(C)C=CC(=O)C=C12`, the Potency result (in test [1]; in test [2]; in test [3]; in test [9]; in the test with Aromatase (Homo sapiens); in test [10]) was “inactive” throughout. For the same compound, the Potency entry in test [11] and in [15] was “inactive” each time. Moreover, the compound was classed as inactive in test [5], in test [12], in test [13], in test [19] and in [16].
With `CC(=O)CC(=O)Nc1ccccc1`, the Potency result (in [1]; in test [2]; in test [3]; in [9]; with Aromatase (Homo sapiens); in [10]) was “inactive” each time. The Potency result in test [11] and in [18] was “inactive” throughout. The result in test [5], in test [12], in test [13], in [14], in [19] and in [16] was inactive. Besides, in [17], the outcome was inactive.
Regarding `C=CCOC(=O)c1ccccc1C(=O)OCC=C`, the Potency entry in test [1], in test [2], in [3], in test [4], in [6] and in test [7] was “inactive” in each case. Also, the Potency result in [8], in test [9], in test [10], in test [11], in test [15] and in test [18] was “inactive” in each case. In addition, the compound was called inactive in [5], in test [12], in test [13], in [14], in test [19] and in test [16].
With `CCCCC(CC)CO` (stereo not drawn), the Potency entry (in test [1]; in [2]; in [3]; in test [9]; in the test with Aromatase (Homo sapiens); in test [10]) was “inactive” in each case. The Potency result in test [11], in test [15] and in test [18] was “inactive” in each case. For the same compound, the compound was called inactive in [5], in test [12], in [13], in [14], in test [19] and in test [16]. For the same compound, the call in [17] was inactive.
